The results in this text go back to PubChem BioAssay.

Where “and” joins values, the source holds several entries; their conditions need not be identical. Identical values can stand only once. For some assays here: Potency and affinity values are given separately. Calls of active or inactive are those of the source. Rule as the data show it, unless noted: active = parasite load remaining mostly below about 12% (no sharp cut-off); inactive = mostly above about 10%.

A short description of assay [1]: blockers of polyQ-driven CASP3 activation – cell-based (AID 1583). The following applies: polyglutamine-induced caspase-3 activation, cell assay; stronger effect = higher value;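 tested at 10 µM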.
The nature of assay [2]: yeast 75Q aggregation reduction – 75Q-TubU reporter (AID 1593). The following applies: Yeast 75Q polyglutamine aggregation reporter.
Assay [3] is described as follows: restoration of touch response, mutant HTT neurons – whole organism, C. elegans mechanosensory neurons, N-terminal huntingtin (AID 1599). The following applies: C. elegans polyQ-huntingtin mechanosensory neurons, stronger effect = higher value.
A short description of assay [4]: blockers of cytochrome c efflux from mitochondria – biochemical, purified mitochondria (AID 1603).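 Also: mouse liver mitochondria challenged with calcium chloride; signal normalized to the plate average as 100%.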 The following applies: stronger effect = lower value.
Assay [5] can be described thus: polyglutamine aggregate formation blockers (AID 1604). The following applies: polyglutamine-induced protein aggregation inhibition assay; stronger effect = higher value; tested at 2.5 µM.
Assay [6] in a line: glutamate transport activators, MN-1 cells, MN-1 cell line (AID 1612).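 Also: tested at 1 µM final; 0% = mean of DMSO vehicle wells on each plate; positive means more glutamate uptake than control and negative means less.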 The following applies: MN-1 motor neuron cells, stronger effect = higher value.
A short description of assay [7]: GFP-Q80 aggregate reduction, neuronal-like cells, cell-based, NGF-treated PC12, GFPQ80 (AID 1614).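 Also: lower means fewer inclusions and 0 means no inclusions at all.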 The following applies: PC12 NGF-treated GFP-polyQ80 inclusion reduction.
Assay [8] in a line: 75Q-TubH aggregate inhibition, S. cerevisiae, yeast (AID 1616). The following applies: S. cerevisiae 75Q-TubH polyglutamine aggregation suppression; stronger effect = higher value.
A short description of assay [9]: P. berghei load reduction in hepatocytes – cell-based, HepG2, luciferase luminescence, HepG2 viability, primary screen (AID 624349).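 Also: 100% = mean of DMSO negative control wells on the same plate.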 The following applies: P. berghei liver stage in HepG2, luciferase luminescence, concentration not given here; parasite load remaining: stronger effect = lower value; viability: measured here: HepG2 viability without parasites.
The nature of assay [10]: EMT-state selective cytotoxicity in co-culture – imaging, PC-3E GFP, TEM4-18 mCherry, primary screen (AID 1345086;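 active = compounds killing one labelled cell type while sparing the other, by normalised counts and ratio limits, not self-fluorescent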;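 as to all read-outs here: cells exposed to compound for 72 h before imaging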;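 as to red/green cell ratio (normalised): normalised mesenchymal count divided by normalised epithelial count so high means epithelial killing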). The following applies: PC-3E GFP / TEM4-18 mCherry co-culture, imaging cell counts, at 1 µM; for red/green cell ratio (normalised): actives lie on both sides, counts scaled to control wells, 1 = unselective.
Assay [11] can be described thus: viability loss with induced miR-34 in A549 – imaging, A549 dox-inducible miR-34, nuclei and caspase counts, primary screen (AID 1347080;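 active = compounds whose cell count with miR-34 switched on is under 0.7 times the count with it off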). The following applies: A549 miR-34 inducible, Hoechst nuclei count, 48 h.
[12] abbreviates: measured here: epithelial PC-3E GFP cell survival.
Setting [13] is: measured here: mesenchymal TEM4-18 mCherry cell survival.
The mark [14] stands for this setting: stronger effect = lower value, cell number ratio, induced over uninduced.
[15] abbreviates: measured here: relative caspase fold change +Dox/-Dox.
Where [16] appears, read: measured here: total cells with miR-34 induction, stronger effect = lower value.
Where [17] appears, read: measured here: total cells without miR-34 induction.

On to `C[C@H]1CC2C([C@@H](O)C[C@@]3(C)C2CC[C@]3(O)C(=O)CO)[C@@]2(C)C=CC(=O)C=C12` (stereo partly specified), for which, in assay [1], the inhibition was determined as 13.3%. Also, in assay [2], the score came to 1.06. In assay [3], this compound had a rescue above control of -2. In addition, the cytochrome c release ratio in [4] turned out to be 0.64. Moreover, in assay [5], the inhibition of aggregation is 83.1%. Further, the glutamate uptake change in [6] amounted to 14.1%. The inclusion score in [7] was 2. For the same compound, the aggregation suppression score in [8] was found to be 1.35. Also, the parasite load remaining in [9] was 110% (inactive) and 67.7% (inactive). Further, the viability in [9] was 78.4% and 89.4%. Moreover, the red/green cell ratio (normalised) in [10] was 1.21 (inactive). Further, the normalised cell number in [10] (setting [12]) amounted to 1.36; in [10] (setting [13]) it was 1.64. Moreover, the fold change is 0.922 (inactive) in [11] (setting [14]) and 1.43 in assay [11] (setting [15]). Besides, the cell count in [11] (setting [16]) worked out at 7440; in assay [11] (setting [17]), 8070.
`CCN1CCN(C(=O)NC(C(=O)NC2C(=O)N3C(C(=O)O)=C(CSc4nnnn4C)CSC23)c2ccc(O)cc2)C(=O)C1=O` (stereo unspecified) showed an inhibition in [1] of 16.1%. Moreover, the score in [2] turned out to be 1.1. In [3], the rescue above control was -10. Besides, the cytochrome c release ratio in assay [4] worked out at 0.84. In addition, the inhibition of aggregation in [5] amounted to 50.2%. In addition, in assay [6], the glutamate uptake change was found to be 15.1%. In addition, the inclusion score in assay [7] came out at 2. The same compound had an aggregation suppression score in [8] of 1.47. The parasite load remaining in assay [9] was 146% (inactive) and 45.3% (inactive). For the same compound, the viability in assay [9] was 72.7% and 103%. Moreover, the red/green cell ratio (normalised) in assay [10] is 1.23 (inactive). The normalised cell number came out at 0.99 in assay [10] (setting [12]) and 1.22 in assay [10] (setting [13]). Moreover, the fold change was 0.914 (inactive) in [11] (setting [14]) and 3.35 in assay [11] (setting [15]). Moreover, the results for the cell count in assay [11] (setting [16]) and in [11] (setting [17]) were 12000 and 13100, respectively.
On to `CC1(C)O[C@@H]2CC3C4CCC5=CC(=O)C=C[C@]5(C)[C@@]4(F)[C@@H](O)C[C@]3(C)[C@]2(C(=O)CO)O1` (stereo partly specified), for which, in assay [1], the inhibition was found to be 7.99%. Besides, the score in [2] was determined as 0.99. The same compound showed a rescue above control in assay [3] of -3.95. Besides, the cytochrome c release ratio in [4] amounted to 1.15. In addition, the inhibition of aggregation in assay [5] was found to be 85.2%. Moreover, in assay [6], the glutamate uptake change is 20.7%. The same compound yielded an inclusion score in assay [7] of 2. In addition, the aggregation suppression score in [8] was found to be 1.19. Also, the parasite load remaining in [9] is 187% (inactive) and 62.4% (inactive). In addition, the viability in assay [9] is 64.4% and 84.9%. Besides, the red/green cell ratio (normalised) in assay [10] was 1.43 (inactive). Moreover, the results for the normalised cell number in [10] (setting [12]) and in assay [10] (setting [13]) were 0.86 and 1.23, respectively. Besides, the fold change was 0.787 (inactive) in [11] (setting [14]) and 3.14 in assay [11] (setting [15]). Besides, the cell count in [11] (setting [16]) was determined as 6650; in assay [11] (setting [17]) it was 8440.
In assay [1], `C[C@]12C=CC(=O)C=C1CCC1C2C(=O)C[C@@]2(C)C1CC[C@]2(O)C(=O)CO` (stereo partly specified) registered an inhibition of 10.6%. The score in [2] was 1.16. In assay [3], this compound displayed a rescue above control of 5.79. Moreover, the cytochrome c release ratio in assay [4] was 0.79. The inhibition of aggregation in assay [5] was -17.6%. Besides, the glutamate uptake change in assay [6] was -8.9%. Further, in [7], the inclusion score was determined as 2. Moreover, the aggregation suppression score in assay [8] worked out at 1.29. The parasite load remaining in assay [9] was 71.9% (inactive) and 35.5% (inactive). The viability in [9] is 73% and 91%. In addition, in assay [10], the red/green cell ratio (normalised) was 1.16 (inactive). Besides, the normalised cell number was determined as 0.94 in assay [10] (setting [12]) and 1.1 in assay [10] (setting [13]). Moreover, the fold change was 0.854 (inactive) in [11] (setting [14]) and 2.55 in [11] (setting [15]). Also, the cell count in assay [11] (setting [16]) is 10500; in [11] (setting [17]), 12300.
`Cc1onc(-c2ccccc2)c1C(=O)NC1C(=O)N2[C@@H]1SC(C)(C)[C@@H]2C(=O)O` (stereo partly specified) gave an inhibition in assay [1] of 7.8%. Also, the score in assay [2] stood at 1.09. The rescue above control in assay [3] turned out to be 17.4. In addition, the cytochrome c release ratio in assay [4] turned out to be 0.85. Moreover, the inhibition of aggregation in assay [5] is -11.1%. In addition, the glutamate uptake change in assay [6] was -21.8%. This compound also registered an inclusion score in [7] of 2. For the same compound, the aggregation suppression score in assay [8] amounted to 1.34. Further, the parasite load remaining in assay [9] was 86.3% (inactive) and 60.5% (inactive). Further, the viability in assay [9] is 72.2% and 86.2%. In addition, the red/green cell ratio (normalised) in assay [10] was 0.97 (inactive). Further, the normalised cell number in [10] (setting [12]) turned out to be 1.16; in [10] (setting [13]) it was 1.12. Also, the fold change in assay [11] (setting [14]) was 0.832 (inactive); in assay [11] (setting [15]) it was 1.09. In addition, the results for the cell count in assay [11] (setting [16]) and in assay [11] (setting [17]) were 11300 and 13500, respectively.
Turning to `C[C@]12CCC3c4ccc(O)cc4CCC3C1CC[C@@H]2OC(=O)CCC1CCCC1` (stereo partly specified), the inhibition in assay [1] turned out to be 30.9%. In addition, the score in [2] is -0.35. Besides, the rescue above control in assay [3] is -0.57. The cytochrome c release ratio in assay [4] is 0.97. In assay [5], the inhibition of aggregation was 94.4%. Further, in [6], the glutamate uptake change is -6.63%. Also, the aggregation suppression score in assay [8] was determined as 0.396. Also, in assay [9], the parasite load remaining is 77.3% (inactive) and 37.9% (inactive). Further, the viability in [9] was 74.2% and 90.6%. Also, the red/green cell ratio (normalised) in assay [10] was 1.54 (inactive). Besides, the normalised cell number in assay [10] (setting [12]) came out at 0.83; in assay [10] (setting [13]), 1.27. Further, the fold change in assay [11] (setting [14]) was 1 (inactive); in [11] (setting [15]), 1.31. Besides, the cell count in assay [11] (setting [16]) and in assay [11] (setting [17]) was 11300 in each case.
